Reference: ChEMBL document CHEMBL1201862, “PubChem BioAssay data set” (2004)
The campaign covered roughly 53,000 sequences. About 3,200 (6%) were called active. This is one part of a sample in which actives are shown more often than they occur. No stated cut-off is given here; in the data, active = GI50 up to about 1.1 µM and inactive = higher. Entries with a potency or affinity are not part of this list.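 1) Cells in 96-well plates. 2) Compound, 48 h, 5 concentrations. 3) Linear interpolation between surrounding doses. 4) Unreached endpoint = highest concentration. Here, GI50 denotes the concentration required for 50% inhibition of growth.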

Each substance was assayed on HCC 2998 (assay: NCI tumour cell line growth inhibition, 48 h).

Substance	GI50 [µM]
CISPLATIN, CHEMBL11359	5.4
[Bis(aminomethyl)tetramethylenesilane]dichloropaltinum(II), CHEMBL2146205	25.4
[Bis(aminomethyl)dimethylsilane]tetrachloroplatinum(IV), CHEMBL2146190	6.78
[Bis(aminomethyl)ethylmethylsilane]tetrachloroplatinum(IV), CHEMBL2146192	2.38
[Bis(aminomethyl)dimethylsilane]dichloroplatinum (II), CHEMBL2146201	10
[Bis(aminomethyl)tetramethylenesilane]tetrachloropaltinum(IV), CHEMBL2146189	0.682
[Bis(aminomethyl)pentamethylenesilane]tetrachloropaltinum(IV), CHEMBL2146204	0.313
mu-(1,7-nanodiamine-N,N')bis-(cis-aminedichloroplatimum (II)), CHEMBL2146215	24
[Bis(aminomethyl)pentamethylenesilane]dichloropaltinum(II), CHEMBL2146202	3.52
